Screening results from PubChem BioAssay.
DT40 TDP1 CPT: DT40-hTDP1 cell growth loss with CPT. chicken DT40 Tdp1-/-;hTDP1 cells + 20 nM CPT, ATP luminescence, 48 h. AID 686979. Potency, µM (series often up to 46.2 µM), without a hit: at the top dose activity change, negative = growth inhibition, actives largely listed as inhibitors. 420,000 compounds, 12% hits; note: potency is the fitted concentration of half-maximal effect; nearly all actives have a fitted effect of over 55% in size
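Chicken DT40 Tdp1-/- cells stably complemented with human TDP1 were seeded at 400 cells/well in medium containing 20 nM camptothecin, exposed to pin-transferred compounds, and grown at 37 °C for at least 48 hr. Viability was read as ATP luminescence.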
12-LOX inh: blocks human arachidonate 12S-lipoxygenase | P18054 | purified 12hLO, xylenol orange hydroperoxide absorbance | Potency, µM (titrated, usually from 108 µM), for the others: top-dose activity change, negative = inhibition, most hits filed as inhibitors | 580,000 compounds, 1.1% hits | AID 1671190; note: potency is the fitted concentration of half-maximal effect
Target sequence (P18054 whole entry, looked up): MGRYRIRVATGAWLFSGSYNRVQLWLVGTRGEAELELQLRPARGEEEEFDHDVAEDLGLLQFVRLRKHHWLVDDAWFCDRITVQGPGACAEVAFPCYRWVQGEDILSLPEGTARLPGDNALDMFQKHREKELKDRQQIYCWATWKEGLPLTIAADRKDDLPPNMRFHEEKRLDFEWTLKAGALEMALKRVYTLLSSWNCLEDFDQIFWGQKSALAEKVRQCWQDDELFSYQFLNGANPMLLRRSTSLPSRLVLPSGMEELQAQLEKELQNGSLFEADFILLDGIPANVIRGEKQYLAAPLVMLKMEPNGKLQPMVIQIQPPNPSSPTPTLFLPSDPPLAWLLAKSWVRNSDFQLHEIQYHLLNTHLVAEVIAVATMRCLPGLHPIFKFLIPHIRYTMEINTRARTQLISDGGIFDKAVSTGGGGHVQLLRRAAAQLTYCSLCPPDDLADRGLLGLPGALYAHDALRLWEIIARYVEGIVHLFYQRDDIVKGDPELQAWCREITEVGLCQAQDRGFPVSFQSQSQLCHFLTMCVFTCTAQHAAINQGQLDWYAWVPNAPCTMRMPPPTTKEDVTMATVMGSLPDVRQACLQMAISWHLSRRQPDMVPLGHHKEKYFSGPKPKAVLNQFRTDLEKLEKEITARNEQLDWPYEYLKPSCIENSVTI
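Purified human 12hLO at 150 nM in 25 mM Hepes, 0.01% Triton X-100, pH 7.0, preincubated 15 min at room temperature with compound. Reaction started with 40 uM arachidonic acid, 30 min at room temperature. Hydroperoxide measured by Fe-xylenol orange, 573/405 nm absorbance ratio.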
HT1080 IDH1KD tx: kills HT-1080 cells with IDH1 knockdown; AID 686971; 360,000 compounds, 2% hits; Potency, µM (titrated, usually from 46.1 µM), for inactives: at the highest dose activity, negative = toxicity, most hits filed as cytotoxic; HT-1080 IDH1 knockdown viability, ATP luminescence, 48 h;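 note: potency is the fitted concentration of half-maximal effect; 0% = DMSO wells and -100% = cell-free medium wells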
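Assay cells: HT-1080 with IDH1 knockdown, 750 per well, RPMI/5% FBS. Exposure: 48 h at 37 °C following 2 h pre-incubation. Read: CellTiter-Glo luminescence; fitted concentration-response, curve class assigned.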
IL-1B inflam inh: blocks inflammasome-driven IL-1 beta release; THP-1 LPS/ATP IL-1B secretion, AlphaLISA, 16 h; hits give low values; activity change, % at 57.5 µM; 360,000 compounds, 4.7% hits; in the data active = activity change below about -50%; inconclusive = mostly about -30% to -49%
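Secreted IL-1B measured by AlphaLISA bead assay after 16 h compound exposure of THP-1 cells; compounds (final up to 57.5 uM) added 1 h before LPS (250 ng/mL) and ATP (1.25 mM) stimulation; lower signal means less secretion.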
DT40 TDP1 no CPT: qHTS for Inhibitors of human tyrosyl-DNA phosphodiesterase 1 (TDP1): qHTS in cells in absence of CPT | DT40 Tdp1-/- hTDP1 cells, no CPT, ATP luminescence, 48 h | Potency, µM (highest dose often 46.2 µM), inactives show at the highest dose activity change, negative = growth inhibition, hits mostly inhibitors | 420,000 compounds, 15% hits; note: potency is the fitted concentration of half-maximal effect; nearly all actives have a fitted effect of over 55% in size
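No-CPT arm: Tdp1-/-;hTDP1 DT40 cells (400/well) plus compounds, incubated ≥48 hr at 37 °C. Readout CellTiter-Glo luminescence.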
HT1080-NT tox: kills 2HG-producing HT-1080-NT fibrosarcoma cells; HT-1080-NT fibrosarcoma viability, CellTiter-Glo ATP luminescence, 48 h; Potency, µM (highest dose often 46.1 µM), for the others: at the highest dose activity, negative = less viability, hits mostly cytotoxic; 360,000 compounds, 1.6% hits; AID 686970;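 note: NT is the 2HG producing partner of a matched IDH1 knockdown line; potency is the fitted concentration of half-maximal effect; 0% = DMSO-treated cells and -100% = media-only wells without cells; nearly all actives have a fitted effect of over 55% in size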
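Viability of the 2HG-overproducing fibrosarcoma line after 48 hours of compound exposure at 37 degrees C was determined by luminescence with CellTiter-Glo, and concentration-effect curves were then fitted and categorized.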
* = called active by the depositor; i = inactive; ? = inconclusive; . = not tested or not shown; [ ] = dose if it differs, or a comment. This excerpt belongs to a sample that is enriched for hits. Unless noted, calls come from the whole dose curve; as a rule, active = well fitted curve in the direction sought with a large enough effect; inconclusive = small, poorly fitted or top-dose-only effect, or another doubt; inactive = no such curve, though single readings can be large; an effect the other way counts as inactive or inconclusive. Unless noted, % is set by controls: 0 for no effect and ±100 for the full control effect.

SMILES	DT40 TDP1 CPT	12-LOX inh	HT1080 IDH1KD tx	IL-1B inflam inh	DT40 TDP1 no CPT	HT1080-NT tox
COc1cc2c(cc1OC)C(c1ccc(N)cc1)=NNC(=O)C2	21µM*	-7%	.	.	15µM*	.
CCOc1c(Br)cc(C(=O)OCc2ccc(C#N)cc2)cc1OC	.	-23%	.	.	.	.
CCN(CC(=O)NC1CCCC1)C(C)c1ccc(C#N)cc1 (centres undefined)	.	3%	.	.	.	.
O=c1[nH]c(=S)ccn1C1OC(CO)C(O)C1O (centres undefined)	?	-16%	-22%	4	?	?
c1ccc(COn2c(-c3ccccc3)nc3c2CCc2nonc2-3)cc1	?	0%	-16%	2	26µM*	2%
Cc1ccccc1C(=O)Nc1cccc(NC(=O)c2ccc(C(C)(C)C)cc2)c1	8.2µM*	12%	.	.	5.8µM*	.
Cc1ccccc1-c1noc(-c2cc(-c3ccc(F)cc3)n[nH]2)n1	21µM*	-13%	.	.	23µM*	.
COc1ccccc1CNC(=S)Nc1ccc(F)cc1	3%	15%	6%	10	5.2µM*	7%
COc1ccc(C(=O)NC(=S)NCc2ccco2)cc1Br	?	22µM*	-25%	i	?	-15%
COc1cccc(/C=C/c2onc(C)c2S(=O)(=O)N2CCC(C(=O)N3CCC(C)CC3)CC2)c1	?	?	.	.	16µM*	.
COc1cc(/C=C2\CCCc3c2nc2ccccc2c3C(=O)O)cc(Br)c1O	-1%	50µM*	-11%	5	-5%	1%
O=S(=O)(c1cccc(C(F)(F)F)c1)N1CCN(c2nc(-c3ccccc3)nc3ccccc23)CC1	-17%	.	.	.	-9%	.
Cc1ccc(Cl)cc1N1CCN(S(=O)(=O)c2c(C)[nH]c(C)c2C(=O)N2CCCCC2)CC1	16µM*	?	-25%	?	?	-12%
Cc1cccc(-c2nc(CN3CCCC(C(=O)N4CCN(c5cc(Cl)ccc5C)CC4)C3)c(C)o2)c1 (centres undefined)	16µM*	?	.	.	21µM*	.
Cc1cc(C)c(C)c(C(=O)c2ccccc2C(=O)O)c1C	3.7µM*	0%	-2%	34	3.3µM*	1%
COC(=O)c1cc(F)ccc1NC(=O)N1CCc2[nH]cnc2C1c1ccc(Cl)cc1 (centres undefined)	.	-8%	.	.	.	.
CCn1nccc1C(=O)N1CCCN(C)c2ccccc21	.	-2%	.	.	.	.
CCOc1ccc(NC(=O)c2nc(S(=O)(=O)Cc3ccc(C)cc3)ncc2Cl)cc1	0.79µM*	-29%	.	.	0.63µM*	.
Cc1[nH]c2ccccc2c1C1c2ccccc2C(=O)N1CC(=O)N1CCN(C)CC1 (centres undefined)	.	-2%	.	.	.	.
COc1cccc(CNc2cccc3cccnc23)c1O	?	?	?	4	?	-19%
Cc1ccc2cc(CN(CCCN3CCOCC3)C(c3nnnn3Cc3ccco3)C(C)C)c(=O)[nH]c2c1C (centres undefined)	?	-16%	?	-9	?	0%
CC(C)(C)Sc1ccc2nn(CC(=O)NCc3ccc(F)cc3)c(=O)n2n1	.	-23%	.	.	.	.
O=c1cc(CN2CCCCCCC2)c2ccccc2o1	?	?	11%	57	?	26%
CCN1c2cc(C(=O)N3CCN(c4ccc(OC)cc4)CC3)ccc2C(=O)N2CCCCC21 (centres undefined)	.	0%	.	.	.	.
CC1=CC(C)[C@@H]2COC(c3ccc(O)cc3)[C@H]1C2C (some centres undefined)	?	-19%	2%	14	?	3%
SMILES	DT40 TDP1 CPT	12-LOX inh	HT1080 IDH1KD tx	IL-1B inflam inh	DT40 TDP1 no CPT	HT1080-NT tox
CCc1nc2c(OCc3ccc(C#N)cc3)cccn2c1N(C)C(=O)c1ccc(C)cc1	18µM*	?	2%	-20	18µM*	5%
CCS(=O)(=O)Nc1cc(C(=O)O)ccc1C	-4%	?	13%	-2	-10%	17%
Cc1cc(C)c(CNC(=O)c2cc(-c3cccnc3)cc3c2OCCN3C(C)C)c(=O)[nH]1	.	-2%[176 µM]	.	.	.	.
CCN(C(=O)COC(=O)c1cc2c(s1)CCC(C)C2)c1c(N)n(Cc2ccccc2)c(=O)[nH]c1=O (centres undefined)	16µM*	224%	-3%	-26	?	-13%
O=C(c1ccc2c(c1)OCO2)N1CCC2(CC1)COc1ccccc1CN2	.	-6%	.	.	.	.
N#Cc1nc(C2CC2)oc1N1CCN(C(=O)c2ccc(F)c(F)c2)CC1	.	22%	.	.	.	.
CN1C(=O)C2(c3ccccc31)N(C)CC(c1ccccc1)C21SC(=S)N(Cc2ccco2)C1=O (centres undefined)	?	20%	4%	0	9.2µM*	6%
COC(=O)c1sccc1NC(=O)Nc1cccc(C)c1C	-17%	34%	5%	6	0%	14%
CC(=O)Nc1ccc(-c2cc(NC(C)=O)n(-c3ccccc3)n2)cc1	0%	0%	9%	4	-12%	2%
COc1ccc(-c2csc(-c3ccc(O)cc3)n2)cc1	7.3µM*	-17%	1.6µM*	19	6.5µM*	5.2µM*
Cc1ccc(S(=O)(=O)N2CCCC(C(=O)N3CCN(c4ccccc4)CC3)C2)cc1 (centres undefined)	18µM*	?	10%	0	18µM*	13%
CN(c1ccccc1)S(=O)(=O)c1ccc(NC(=O)CC(=O)c2ccccc2)cc1	?	5%	1%	0	18µM*	0%
COc1cc(OC)cc(C(=O)NC2CC3CCC2C3)c1 (centres undefined)	.	-3%	.	.	.	.
CSc1ccccc1NC(=O)c1ccc(C)s1	.	43%	.	.	.	.
COC(=O)N/N=C/c1cc(Cl)cc(Cl)c1OCc1ccccc1	18µM*	0%	-1%	-1	?	0%
Cc1cc(C)c(S(=O)(=O)Nc2ccc(N(C)C)cc2)c(C)c1-n1cnnn1	29µM*	-26%	-17%	-16	16µM*	-10%
O=C(COC(=O)C1(c2ccccc2F)CCCC1)NCc1ccc2c(c1)OCO2	?	-20%	-20%	-73*	?	1%
CCSc1nsc(NC(=O)Nc2ccc(F)cc2F)n1	4.6µM*	.	-28%	-90*	4.6µM*	?
CC(C)[C@@H]1Cc2[nH]c(=S)[nH]c(=O)c2[C@H](CCc2ccccc2)O1	?	45µM*	-10%	21	?	-4%
O=S(=O)(c1ccc(Cl)cc1)N1CCCC(c2nc(-c3ccc(F)cc3)no2)C1 (centres undefined)	15µM*	-28%	11%	-26	?	14%
CCc1nc2c(OCC(=O)c3ccc(Cl)cc3Cl)cccn2c1N(C=O)Cc1ccc(OC)cc1	23µM*	?	?	1	18µM*	-28%
